Measurements taken from PubChem BioAssay (Tox21).
Results filed as inconclusive are left out. A call without a number means that no potency is given here. Active and inactive are the calls of the source. Calls come from the whole dose curve; as a rule, active = well fitted curve in the direction sought with a large enough effect in the repeat runs; inconclusive = weak or mixed curves; inactive = no such curve, though single readings can be large; an effect the other way counts as inactive or inconclusive.

Legend:
[1] = molecular target: Cytochrome P450 2D6 (Homo sapiens) (UniProt P10635); assay: Cytochrome P450 Family 2 Subfamily D Member 6 (CYP2D6) small molecule antagonists: luciferase reporter qHTS assay (AID 1671196); note: nearly all actives have a fitted effect of over 50% in size; note: potency is the fitted concentration of half-maximal effect
Cytochrome P450 2D6 (Homo sapiens), sequence (P10635 whole entry, looked up): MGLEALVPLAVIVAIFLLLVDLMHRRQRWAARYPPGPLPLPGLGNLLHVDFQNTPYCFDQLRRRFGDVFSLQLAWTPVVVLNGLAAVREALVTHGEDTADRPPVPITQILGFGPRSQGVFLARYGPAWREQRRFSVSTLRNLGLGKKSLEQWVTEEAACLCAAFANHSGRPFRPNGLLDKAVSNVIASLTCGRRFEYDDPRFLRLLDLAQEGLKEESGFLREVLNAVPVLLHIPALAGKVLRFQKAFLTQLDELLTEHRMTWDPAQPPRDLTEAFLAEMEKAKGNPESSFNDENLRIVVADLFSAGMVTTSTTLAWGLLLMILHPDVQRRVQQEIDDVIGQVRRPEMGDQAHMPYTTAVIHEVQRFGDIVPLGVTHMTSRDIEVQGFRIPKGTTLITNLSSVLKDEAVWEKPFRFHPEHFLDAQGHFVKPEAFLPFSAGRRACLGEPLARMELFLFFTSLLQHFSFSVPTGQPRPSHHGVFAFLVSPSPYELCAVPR
In short: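 Read-out is luminescence from luciferin formed by CYP2D6 turnover of a proluciferin substrate, recorded as relative luminescence units. Reactions ran 1 h at room temperature after NADPH regeneration solution was added.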

[2] = molecular target: Cytochrome P450 2C9 (Homo sapiens) (UniProt P11712); assay: Cytochrome P450 Family 2 Subfamily C Member 9 (CYP2C9) small molecule antagonists: luciferase reporter qHTS assay (AID 1671198); note: nearly all actives have a fitted effect of over 50% in size; note: potency is the fitted concentration of half-maximal effect
Cytochrome P450 2C9 (Homo sapiens), sequence (P11712 whole entry, looked up): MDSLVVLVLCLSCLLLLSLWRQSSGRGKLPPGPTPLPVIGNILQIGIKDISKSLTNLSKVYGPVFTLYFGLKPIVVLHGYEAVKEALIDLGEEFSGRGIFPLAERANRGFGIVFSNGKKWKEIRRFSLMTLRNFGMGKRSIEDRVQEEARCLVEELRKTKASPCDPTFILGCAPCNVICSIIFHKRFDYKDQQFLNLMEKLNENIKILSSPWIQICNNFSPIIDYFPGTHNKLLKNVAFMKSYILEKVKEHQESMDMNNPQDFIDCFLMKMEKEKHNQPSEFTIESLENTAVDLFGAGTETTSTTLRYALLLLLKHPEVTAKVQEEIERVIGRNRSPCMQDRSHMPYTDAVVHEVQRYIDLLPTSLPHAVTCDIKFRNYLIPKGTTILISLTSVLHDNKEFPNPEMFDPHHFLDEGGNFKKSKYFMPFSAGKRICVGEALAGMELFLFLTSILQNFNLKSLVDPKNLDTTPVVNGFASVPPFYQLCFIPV
In short: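 Enzyme-substrate mix preincubated with compound 10 min at room temperature; reaction started with NADPH regeneration solution, 1 h 37C. Luminescent luciferin product read after 20 min detection reagent.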

[3] = molecular target: Cytochrome P450 1A2 (Homo sapiens) (UniProt P05177); assay: Cytochrome P450 Family 1 Subfamily A Member 2 (CYP1A2) small molecule antagonists: luciferase reporter qHTS assay (AID 1671199); note: nearly all actives have a fitted effect of over 50% in size; note: potency is the fitted concentration of half-maximal effect
Cytochrome P450 1A2 (Homo sapiens), sequence (P05177 whole entry, looked up): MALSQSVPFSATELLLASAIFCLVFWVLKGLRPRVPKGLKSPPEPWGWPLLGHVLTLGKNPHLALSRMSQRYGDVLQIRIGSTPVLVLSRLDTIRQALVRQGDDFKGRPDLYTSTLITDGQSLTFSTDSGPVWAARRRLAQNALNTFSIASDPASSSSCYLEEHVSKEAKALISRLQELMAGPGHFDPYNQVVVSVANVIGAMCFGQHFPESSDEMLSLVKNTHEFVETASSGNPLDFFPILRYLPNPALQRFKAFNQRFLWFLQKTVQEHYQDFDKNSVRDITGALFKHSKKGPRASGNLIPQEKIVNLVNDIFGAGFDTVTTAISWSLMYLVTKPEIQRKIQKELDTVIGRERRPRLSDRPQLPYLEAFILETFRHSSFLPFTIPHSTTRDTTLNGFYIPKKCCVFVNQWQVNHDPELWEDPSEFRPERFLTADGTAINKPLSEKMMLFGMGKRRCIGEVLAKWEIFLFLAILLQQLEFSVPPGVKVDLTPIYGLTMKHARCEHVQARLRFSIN
In short: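 P450-Glo CYP1A2, 1536-well qHTS: enzyme/proluciferin substrate + cpd (DMSO), 10 min RT; NADPH regen, 1 h RT; detection reagent, 20 min; luminescence, RLU.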

[4] = molecular target: Voltage-gated inwardly rectifying potassium channel KCNH2 (Homo sapiens) (UniProt Q12809); assay: Human Ether-a-go-go-Related Gene (hERG) channel small molecule antagonists: fluorescence cell-based qHTS assay (AID 1671200);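 note: hERG-expressing U2OS cells given a thallium stimulus after FluxOR II dye loading; series mostly up to about 77 µM; nearly all actives have a fitted effect of over 50% in size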
Voltage-gated inwardly rectifying potassium channel KCNH2 (Homo sapiens), sequence (Q12809 whole entry, looked up): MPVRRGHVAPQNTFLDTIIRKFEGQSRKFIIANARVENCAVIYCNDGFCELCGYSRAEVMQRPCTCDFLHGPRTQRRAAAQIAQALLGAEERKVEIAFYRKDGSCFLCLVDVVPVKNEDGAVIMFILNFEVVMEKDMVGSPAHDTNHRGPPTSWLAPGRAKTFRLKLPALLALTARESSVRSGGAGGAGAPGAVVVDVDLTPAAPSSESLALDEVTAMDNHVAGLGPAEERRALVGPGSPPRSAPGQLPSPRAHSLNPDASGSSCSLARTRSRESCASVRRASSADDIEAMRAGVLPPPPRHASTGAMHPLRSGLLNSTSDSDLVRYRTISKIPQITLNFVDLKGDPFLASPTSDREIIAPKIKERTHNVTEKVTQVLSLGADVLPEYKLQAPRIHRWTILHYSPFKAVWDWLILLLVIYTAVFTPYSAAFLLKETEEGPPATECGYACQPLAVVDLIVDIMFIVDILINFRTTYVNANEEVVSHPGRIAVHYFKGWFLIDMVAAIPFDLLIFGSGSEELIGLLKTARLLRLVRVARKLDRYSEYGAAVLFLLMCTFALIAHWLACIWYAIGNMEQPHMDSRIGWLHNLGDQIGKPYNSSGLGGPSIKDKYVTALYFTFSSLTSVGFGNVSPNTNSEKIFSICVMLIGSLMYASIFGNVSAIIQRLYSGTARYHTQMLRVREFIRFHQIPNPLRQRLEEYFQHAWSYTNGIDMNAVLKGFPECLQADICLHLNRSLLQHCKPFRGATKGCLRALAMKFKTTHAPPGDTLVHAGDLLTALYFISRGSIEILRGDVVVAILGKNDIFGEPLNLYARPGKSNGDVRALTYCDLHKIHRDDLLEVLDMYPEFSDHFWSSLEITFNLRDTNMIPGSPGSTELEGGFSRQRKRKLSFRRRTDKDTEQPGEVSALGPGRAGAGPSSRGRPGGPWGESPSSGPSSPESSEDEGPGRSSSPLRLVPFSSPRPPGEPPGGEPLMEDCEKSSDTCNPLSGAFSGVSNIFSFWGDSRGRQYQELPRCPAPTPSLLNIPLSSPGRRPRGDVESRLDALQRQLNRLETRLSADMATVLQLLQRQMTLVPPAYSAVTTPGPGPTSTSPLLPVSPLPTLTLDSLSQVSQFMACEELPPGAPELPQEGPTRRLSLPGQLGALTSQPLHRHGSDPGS
In short: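 hERG-U2OS cells plated overnight at 37 C, loaded with FluxOR II dye 1 h at RT in dark; after 10 min, thallium stimulus added. Fluorescence (480/540 nm) read kinetically for 2 min at 1 s intervals.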

[5] = molecular target: Cytochrome P450 3A4 (Homo sapiens) (UniProt P08684); assay: Cytochrome P450 Family 3 Subfamily A Member 4 (CYP3A4) small molecule antagonists: luciferase reporter qHTS assay (AID 1671201); note: nearly all actives have a fitted effect of over 50% in size; note: potency is the fitted concentration of half-maximal effect
Cytochrome P450 3A4 (Homo sapiens), sequence (P08684 whole entry, looked up): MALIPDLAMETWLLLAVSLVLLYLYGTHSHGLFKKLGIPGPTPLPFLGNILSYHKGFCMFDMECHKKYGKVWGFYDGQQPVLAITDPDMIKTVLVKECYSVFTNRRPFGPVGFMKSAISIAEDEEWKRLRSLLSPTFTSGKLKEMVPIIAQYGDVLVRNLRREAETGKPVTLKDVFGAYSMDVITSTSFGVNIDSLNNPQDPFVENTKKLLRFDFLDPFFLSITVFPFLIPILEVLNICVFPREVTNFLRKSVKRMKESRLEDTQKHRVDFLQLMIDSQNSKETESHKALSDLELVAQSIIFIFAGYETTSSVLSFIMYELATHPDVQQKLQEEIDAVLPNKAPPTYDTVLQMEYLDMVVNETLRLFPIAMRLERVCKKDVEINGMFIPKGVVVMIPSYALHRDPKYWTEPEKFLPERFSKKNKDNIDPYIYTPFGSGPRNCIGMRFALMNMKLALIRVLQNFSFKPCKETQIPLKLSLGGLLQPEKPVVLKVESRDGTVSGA
In short: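 P450-Glo CYP3A4 luminescent assay: compounds preincubated 10 min at room temperature with enzyme and proluciferin substrate, NADPH regeneration added, 1 h room-temperature reaction, stopped with luciferin detection reagent; luminescence read after 20 min. Ketoconazole positive control.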

[6] = molecular target: Cytochrome P450 2C19 (Homo sapiens) (UniProt P33261); assay: Cytochrome P450 Family 2 Subfamily C Member 19 (CYP2C19) small molecule antagonists: luciferase reporter qHTS assay (AID 1671197); note: nearly all actives have a fitted effect of over 65% in size; note: potency is the fitted concentration of half-maximal effect
Cytochrome P450 2C19 (Homo sapiens), sequence (P33261 whole entry, looked up): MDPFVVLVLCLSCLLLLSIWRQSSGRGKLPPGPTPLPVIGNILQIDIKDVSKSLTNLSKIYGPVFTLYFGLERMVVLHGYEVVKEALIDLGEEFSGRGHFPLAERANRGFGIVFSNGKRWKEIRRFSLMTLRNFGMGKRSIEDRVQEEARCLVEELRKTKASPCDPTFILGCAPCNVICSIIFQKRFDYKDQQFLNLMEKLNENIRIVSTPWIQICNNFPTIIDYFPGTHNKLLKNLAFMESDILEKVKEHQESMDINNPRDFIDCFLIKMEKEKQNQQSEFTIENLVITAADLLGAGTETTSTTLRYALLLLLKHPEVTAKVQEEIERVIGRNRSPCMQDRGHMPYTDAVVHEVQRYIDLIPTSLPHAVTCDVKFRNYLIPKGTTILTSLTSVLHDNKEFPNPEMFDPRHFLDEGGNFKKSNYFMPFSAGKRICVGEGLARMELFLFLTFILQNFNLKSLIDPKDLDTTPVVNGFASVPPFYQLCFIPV
In short: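 CYP2C19 P450-Glo, 1536-well qHTS. Cpd + enzyme/proluciferin substrate 10 min RT; + NADPH regen, 37C 1 h; stop with luciferin detection reagent, 20 min RT, luminescence (RLU). Pos ctrl ketoconazole.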

SMILES | Potency [1] | Potency [2] | Potency [3] | Potency [4] | Potency [5] | Potency [6]
O=C(O)Cc1cn(-c2ccccc2)nc1-c1ccc(Cl)cc1 | inactive | 5.49 µM (active) | inactive | inactive | inactive | –
CCCC/C=C\CCCCCCCCCC=O | inactive | inactive | inactive | inactive | inactive | –
CCNC(=O)C1CC(C)CCC1C(C)C (configuration not stated) | inactive | – | inactive | inactive | 17.8 µM (active) | 17.8 µM (active)
CC(=O)Nc1ccc(S(=O)(=O)Cl)cc1 | inactive | inactive | inactive | inactive | inactive | –
Nc1ccc(S(=O)(=O)Nc2ccc(Cl)nn2)cc1 | inactive | – | inactive | inactive | inactive | inactive
Brc1ccc(-c2ccccc2)cc1 | inactive | – | 6.31 µM (active) | inactive | inactive | inactive
CC(CC=O)CCCC(C)(C)O (configuration not stated) | 39.7 µM (active) | – | inactive | inactive | inactive | 79.2 µM (active)
CC(=O)N[C@@H](CCC(=O)O)C(=O)O | inactive | inactive | inactive | inactive | inactive | –
CC(C(=O)O)c1ccc2c(c1)CC(=O)c1ccccc1S2 (configuration not stated) | inactive | – | – | inactive | inactive | inactive
CC(=O)/C=C/C1C(C)=CCC(C)C1(C)C (configuration not stated) | inactive | – | – | inactive | 25.2 µM (active) | 10 µM (active)
COc1cc(NS(=O)(=O)c2ccc(N)cc2)nc(OC)n1 | inactive | – | inactive | inactive | inactive | inactive
CCOC(=O)c1ncn2c1CN(C)C(=O)c1cc(F)ccc1-2 | inactive | – | inactive | inactive | inactive | inactive
CCCCOC(=O)c1ccccc1 | inactive | inactive | inactive | inactive | inactive | –
C=Cc1ccccn1 | inactive | inactive | inactive | inactive | inactive | –
CC(C)C(=O)OCCc1ccccc1 | inactive | – | inactive | inactive | inactive | inactive
FC(F)(F)c1ccccc1-n1ccnc1 | 2.19 µM (active) | – | 5.49 µM (active) | inactive | – | 5.49 µM (active)

SMILES | Potency [1] | Potency [2] | Potency [3] | Potency [4] | Potency [5] | Potency [6]
Cc1cccc(C)c1OCC(C)N (configuration not stated) | 13.8 µM (active) | – | 1.62 µM (active) | inactive | inactive | inactive
C[C@@H]1O[C@@H](O[C@@H]2[C@@H](O)[C@H](OCCc3ccc(O)c(O)c3)O[C@H](CO[C@@H]3O[C@H](CO)[C@@H](O)[C@H](O)[C@H]3O)[C@H]2OC(=O)/C=C/c2ccc(O)c(O)c2)[C@H](O)[C@H](O)[C@H]1O | inactive | – | inactive | inactive | inactive | inactive
COCCc1ccc(OCC2CO2)cc1 (configuration not stated) | inactive | – | inactive | inactive | inactive | inactive
NCCS | inactive | – | inactive | inactive | inactive | inactive
CC1COc2ccccc2N1 (configuration not stated) | inactive | – | 31.7 µM (active) | inactive | inactive | 44.8 µM (active)
CC[C@H](C)C(=O)O[C@H]1C[C@H](O)C=C2C=C[C@H](C)[C@H](CC[C@@H](O)C[C@@H](O)CC(=O)O)[C@H]21 | inactive | – | inactive | inactive | inactive | inactive
CC(C)OC(=O)CCCCC(=O)OC(C)C | – | inactive | inactive | inactive | inactive | inactive
O=C(CS(=O)Cc1ccco1)NC/C=C\COc1cc(CN2CCCCC2)ccn1 (configuration not stated) | – | inactive | inactive | inactive | inactive | inactive
CCOCCOCCOCC | – | inactive | inactive | inactive | inactive | inactive
COC(=O)CCc1ccc(OCC(O)CNC(C)C)cc1 (configuration not stated) | – | inactive | inactive | inactive | inactive | inactive
O=S(=O)(O)CCN1CCN(CCO)CC1 | – | inactive | inactive | inactive | inactive | inactive
O=C1c2cccc3c2[C@H](CCC3)CN1[C@@H]1CN2CCC1CC2 | – | inactive | inactive | inactive | – | inactive
O=C(O)c1cc(Br)c(O)c(Br)c1 | – | 71 µM (active) | 39.9 µM (active) | inactive | inactive | 7.96 µM (active)
CC(C)CC(C)CC(C)CC(C)COC(=O)c1ccccc1C(=O)OCC(C)CC(C)CC(C)CC(C)C (configuration not stated) | – | 58.7 µM (active) | 65.9 µM (active) | inactive | – | 65.9 µM (active)
CC(C)c1ccc2cc(C(C)C)ccc2c1 | inactive | inactive | – | inactive | inactive | –
CN(CCOc1ccc(NS(C)(=O)=O)cc1)CCc1ccc(NS(C)(=O)=O)cc1 | – | inactive | inactive | – | – | inactive
